Compound activity from PubChem.
The list is not random: actives were taken first. Their share in the collection is about 2.2%.
aSyn rescue: qHTS of alpha-syn Inhibitors | Yeast expressing alpha-synuclein, growth rescue, BacTiter-Glo, 24 h | Potency, µM (highest dose often 46.1 µM), hits mostly activators | actives 0.14% (n = 370,000); also: nearly all actives have a fitted effect of over 65% in size
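Galactose-induced alpha-syn yeast (OD600=0.02, raffinose-pregrown) + pinned cpd, 24 hr, 30 deg C; growth by BacTiter-Glo luminescence. Growth restoration scores as activation.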
FUS yeast rescue: qHTS for Suppressors of FUS Proteinopathy: Primary screen using FUS-linked yeast assay. S. cerevisiae FUS-expressing, growth rescue, OD600, 24 h. Potency, µM (titrated, usually from 76.6 µM), usual class: activators. actives 0.24% (n = 390,000). AID 1347120, 2019; also: nearly all actives have a fitted effect of over 55% in size
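Galactose (2%) drives FUS expression in yeast precultured in raffinose; seeding density OD 0.005. Test compounds incubated 24hr at 30C and 99% humidity before absorbance at 600 nm was measured.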
Mito fusion act: qHTS Assay for Small Molecule Inhibitors of Mitochondrial Division or Activators of Mitochondrial Fusion | S. cerevisiae fusion-defective mutant growth rescue, CellTiterGlo 48 h | Potency, µM (titrated, usually from 46.1 µM), most hits filed as activators | actives 0.23% (n = 320,000) | AID 485298, 2010; also: nearly all actives have a fitted effect of over 45% in size
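Yeast fusion mutant, YPEG (non-fermentable carbon), compound, 48 h at 37C non-permissive; CellTiterGlo added, 10 min RT, luminescence read. Rescued growth = division inhibition.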
TDP-43 yeast inh: qHTS of TDP-43 Inhibitors | actives 1.8% (n = 410,000) | TDP-43 expressing yeast growth rescue, BacTiter-Glo, 24 h | AID 652104, 2013 | Potency, µM (top dose mostly 46.1 µM), most hits filed as activators; also: nearly all actives have a fitted effect of over 50% in size
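In this qHTS, compounds that restore growth of yeast expressing TDP-43 appear as activators. Cells (OD600=0.02, galactose medium, raffinose-pregrown) are incubated with compound 24 hr at 30 deg C and growth is quantified by BacTiter-Glo.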
Abeta rescue: qHTS for compounds that reverse cellular toxicity of Amyloid beta (A-beta) peptide in yeast: Primary Screen | yeast expressing A-beta42, growth rescue, OD600, 48 h; response scale: 0% DMSO, 100% iron-clioquinol control | Potency, µM (top dose mostly 46.1 µM), hits mostly activators | actives 0.063% (n = 410,000); also: nearly all actives have a fitted effect of over 55% in size
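Yeast growth medium received pinned compounds, then yeast cells expressing toxic A-beta were added; plates incubated at 30 C for 48 hr. Growth read as absorbance at 600 nm, normalized to DMSO and equimolar FeCl3 plus clioquinol controls.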
Numbers stand for hits; [ ] = remark or other dose. Calls follow the shape of the dose curve; as a rule, active = well fitted curve in the direction sought with a large enough effect; inconclusive = small, poorly fitted or top-dose-only effect, or another doubt; inactive = no such curve, though single readings can be large; an effect the other way counts as inactive or inconclusive.

How did Cc1ccc(S(=O)(=O)Nc2ccc3nc(C)sc3c2)cc1 do in these assays?
aSyn rescue: inactive; FUS yeast rescue: inactive; Mito fusion act: inactive; TDP-43 yeast inh: inactive; Abeta rescue: inactive

What do the screens show for `O=C(c1cccc(F)c1)N1CCN(c2cccc(C(F)(F)F)c2)CC1`?
aSyn rescue: inactive; FUS yeast rescue: inactive; Mito fusion act: inactive; TDP-43 yeast inh: 14µM; Abeta rescue: inactive

How did CN(C)S(=O)(=O)c1cccc(NC(=O)C2Cc3ccccc3CN2C(=O)c2ccco2)c1 (stereo not drawn) do in these assays?
aSyn rescue: inactive; FUS yeast rescue: inactive; Mito fusion act: inactive; TDP-43 yeast inh: inactive; Abeta rescue: inactive

What do the screens show for `O=C(Nc1ccc(F)c(Cl)c1)c1cc(C2CCCN(C(=O)c3cccs3)C2)on1` (stereo not drawn)?
aSyn rescue: inactive; FUS yeast rescue: inactive; TDP-43 yeast inh: 22µM; Abeta rescue: inactive

How did O=S(=O)(Nc1ncnc2sc3c(c12)CCC3)c1ccc2ccccc2c1 do in these assays?
aSyn rescue: inactive; FUS yeast rescue: inconclusive; Mito fusion act: inactive; TDP-43 yeast inh: inactive; Abeta rescue: inactive

What do the screens show for `O=c1c2cc3cc(Cl)ccc3nc2ncn1CCc1c[nH]c2ccccc12`?
FUS yeast rescue: inactive

What do the screens show for `Cc1cccc(Cn2cc(/C=C/[N+](=O)[O-])c3ccccc32)c1`?
aSyn rescue: inactive; FUS yeast rescue: inactive; Mito fusion act: inactive; TDP-43 yeast inh: 14µM; Abeta rescue: inactive

Results for O=C(Nc1ccc(N=Nc2ccccc2)c(NC(=O)C2CCCO2)c1)C1CCCO1 (stereo not drawn) ?
aSyn rescue: inactive; FUS yeast rescue: inconclusive; Mito fusion act: inactive; TDP-43 yeast inh: 14.1µM; Abeta rescue: inactive

Results for CCOC(=O)c1sc2cccc(F)c2c1S(=O)(=O)Nc1ccccc1F ?
FUS yeast rescue: inactive; TDP-43 yeast inh: 18µM; Abeta rescue: inactive

What do the screens show for `O=C(CN1C(=O)C2(OCCCO2)c2ccccc21)NCc1ccccc1Cl`?
FUS yeast rescue: inactive

Results for CC(=O)OC1CCC2C3CCc4cc(O)ccc4C3CCC12C (stereo not drawn) ?
aSyn rescue: inactive; FUS yeast rescue: inactive; TDP-43 yeast inh: inactive; Abeta rescue: inactive

How did O=C(CN1CCCN(Cc2ccccc2Cl)S1(=O)=O)Nc1ccc2c(c1)OCCO2 do in these assays?
FUS yeast rescue: inactive; TDP-43 yeast inh: inconclusive; Abeta rescue: inactive

Results for CCOc1cccc(=O)c2c(C)n(C)c(C)c12 ?
aSyn rescue: inactive; FUS yeast rescue: inconclusive; Mito fusion act: inactive; TDP-43 yeast inh: inactive; Abeta rescue: inactive

What do the screens show for `CCCCCCCCN1C(=O)[C@@H](CC(=O)N2CCCC2)C[C@@]2(C(=O)OC)C1=C[C@H](C(C)C)O[C@@H]2C1CC1`?
FUS yeast rescue: 13µM

What do the screens show for `CCOc1ccc(Nc2c3c(nc4nncn24)CCC3)cc1`?
FUS yeast rescue: inactive; TDP-43 yeast inh: 35.5µM; Abeta rescue: inactive

What do the screens show for `COc1cc2c(c(OC)c1OC)-c1c(cc3c(c1O)OCO3)C[C@@H](C)[C@@H](C)C2`?
aSyn rescue: inactive; FUS yeast rescue: inconclusive; Mito fusion act: 18µM; TDP-43 yeast inh: inconclusive; Abeta rescue: inactive

Results for Cc1ccc(C)c2sc(N3CCN(C(=O)c4ccco4)CC3)nc12 ?
FUS yeast rescue: inactive; TDP-43 yeast inh: 11.2µM; Abeta rescue: inactive

What do the screens show for `CC(=O)Nc1cccc(C(=O)OCC(=O)NC(=O)Cc2ccccc2)c1`?
aSyn rescue: inactive; FUS yeast rescue: inactive; Mito fusion act: inactive; TDP-43 yeast inh: inactive; Abeta rescue: inactive

Results for CCOC(=O)c1c(C)oc2cc(Br)c(O)c(Br)c12 ?
aSyn rescue: inactive; FUS yeast rescue: inactive; Mito fusion act: inactive; TDP-43 yeast inh: 13µM; Abeta rescue: inactive

Results for CC1CCN(S(=O)(=O)c2ccc3[nH]ccc3c2)CC1 ?
FUS yeast rescue: inactive; TDP-43 yeast inh: inconclusive; Abeta rescue: inactive

What do the screens show for `CCc1nc(N2CCN(C(=O)CCCl)CC2)c2c3c(sc2n1)CCCC3`?
aSyn rescue: inactive; FUS yeast rescue: inactive; TDP-43 yeast inh: 20µM; Abeta rescue: inactive

How did C=CCN1C(=O)[C@H](CC(=O)N2CCN(C(=O)c3ccco3)CC2)[C@@]2(C(=O)OCC)CCCC=C12 do in these assays?
FUS yeast rescue: inactive

Results for O=C(Oc1ccc2c(=O)c(Cl)coc2c1)c1cccnc1 ?
aSyn rescue: inactive; FUS yeast rescue: inactive; Mito fusion act: inactive; TDP-43 yeast inh: inactive; Abeta rescue: inactive

How did CCN(CC)C(=O)CC[C@H]1CC[C@]2(CCCN(C(=O)C(C)(C)C)C2)O1 do in these assays?
FUS yeast rescue: inactive

Results for Cc1ccc(CNC(=O)OC(C)(C)C)c(/C=C/S(=O)(=O)NCCc2ccccc2)c1 ?
FUS yeast rescue: inactive

How did CCCCCCCCN1CCS(=O)(=O)N(Cc2ccccc2)C(C(=O)OC)C1 (stereo not drawn) do in these assays?
FUS yeast rescue: inactive

Results for Cc1cc(F)ccc1S(=O)(=O)Nc1ncnc2sc3c(c12)CCC3 ?
aSyn rescue: inactive; FUS yeast rescue: inactive; Mito fusion act: inconclusive; TDP-43 yeast inh: 20µM; Abeta rescue: inactive

Results for COC(=O)C1CN(Cc2ccc(F)cc2)CCS(=O)(=O)N1Cc1cn(Cc2ccc(Cl)cc2)nn1 (stereo not drawn) ?
FUS yeast rescue: inactive

What do the screens show for `CC1=C(c2ccc(F)cc2)[N+](=O)C(C)(C)N1[O-]`?
aSyn rescue: inactive; FUS yeast rescue: inactive; Mito fusion act: 13µM; TDP-43 yeast inh: inactive; Abeta rescue: inactive

How did COC(=O)c1ccc(CSc2nnc3ccc4ccccc4n23)cc1 do in these assays?
FUS yeast rescue: inactive; TDP-43 yeast inh: 35µM; Abeta rescue: inactive

What do the screens show for `CN(C(=O)c1ccc(COc2ccccc2Cl)o1)c1ccccc1`?
aSyn rescue: inactive; FUS yeast rescue: inactive; Mito fusion act: inactive; TDP-43 yeast inh: 10µM; Abeta rescue: inactive

How did CCCC(=O)Nc1nc(-c2ccccc2)ns1 do in these assays?
aSyn rescue: inactive; Mito fusion act: inactive; TDP-43 yeast inh: 16µM; Abeta rescue: inactive

How did Cc1nc(-c2ccccc2)sc1C(=O)Nc1ccccc1F do in these assays?
aSyn rescue: inactive; FUS yeast rescue: inactive; Mito fusion act: inactive; TDP-43 yeast inh: 13µM; Abeta rescue: inactive

How did O=C(CSc1nc(Cc2ccccc2)nc2ccccc12)c1ccc2c(c1)OCCO2 do in these assays?
aSyn rescue: inactive; FUS yeast rescue: inactive; Mito fusion act: inactive; TDP-43 yeast inh: inactive; Abeta rescue: inactive
